Results as given in PubChem BioAssay AID743100 (Vanderbilt Specialized Chemistry Center, 2013).
Active and inactive are the calls of the source.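 Rule for the calls: active = calcium response above 60% of the acetylcholine maximum at human M5, as a positive modulator; inactive = the rest.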

What follows are molecules tested against Muscarinic acetylcholine receptor M5 (Homo sapiens) (UniProt P08912) (assay: M5 muscarinic receptor positive allosteric modulators, cell-based, single concentration, CHO-K1 hM5, calcium flux (AID 743100)). Settings: CHO-K1 hM5, Fluo-4 calcium flux, ACh EC20, stronger effect = higher value; at 10 µM unless noted.
Chain of Muscarinic acetylcholine receptor M5 (Homo sapiens) (P08912 whole entry, looked up): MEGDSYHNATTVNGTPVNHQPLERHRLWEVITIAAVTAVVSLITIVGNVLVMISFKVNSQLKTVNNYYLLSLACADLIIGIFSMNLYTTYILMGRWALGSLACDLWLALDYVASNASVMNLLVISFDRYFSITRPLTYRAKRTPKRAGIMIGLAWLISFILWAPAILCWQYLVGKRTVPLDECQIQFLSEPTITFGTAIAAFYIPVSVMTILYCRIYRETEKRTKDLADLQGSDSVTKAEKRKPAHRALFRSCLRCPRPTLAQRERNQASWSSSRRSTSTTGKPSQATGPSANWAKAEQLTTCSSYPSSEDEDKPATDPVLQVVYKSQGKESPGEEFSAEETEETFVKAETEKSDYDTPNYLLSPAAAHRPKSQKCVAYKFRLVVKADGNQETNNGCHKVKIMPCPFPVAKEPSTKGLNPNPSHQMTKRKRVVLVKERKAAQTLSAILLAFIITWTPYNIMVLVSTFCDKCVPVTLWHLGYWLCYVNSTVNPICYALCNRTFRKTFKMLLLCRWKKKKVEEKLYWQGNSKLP

| SMILES | % ACh max response |
| --- | --- |
| CCN(Cc1ccccc1)C(=O)C1CCN(S(=O)(=O)c2ccc3c(c2)OCO3)CC1 | 62.9% (active) |
| CCN(Cc1ccccc1)C(=O)C1CCN(S(=O)(=O)c2ccc(C(C)C)cc2)CC1 | 66.7% [at 30 µM] (active) |
| CCN(C(=O)C1CCN(S(=O)(=O)c2cc(F)c(F)c(F)c2)CC1)[C@H](C)c1ccccc1 | 71.9% (active) |
| CCN([C@H](C)c1ccccc1)S(=O)(=O)C1CCN(S(=O)(=O)c2ccc3occc3c2)CC1 | 14.6% (inactive) |
| CCN(Cc1ccccc1)C(=O)C1CCN(S(=O)(=O)c2ccc(C(F)(F)F)cc2)CC1 | 62.6% [at 30 µM] (active) |
| CCN(Cc1ccc(C(F)(F)F)cc1)C(=O)C1CCN(S(=O)(=O)c2ccc3cn[nH]c3c2)CC1 | 24.2% (inactive) |
| CCN(Cc1ccccc1OC(F)(F)F)C(=O)C1CCN(S(=O)(=O)c2ccc3cn[nH]c3c2)CC1 | 73.2% (active) |
| CCN(Cc1ccccc1)C(=O)C1CCN(S(=O)(=O)C(C)C)CC1 | 20.8% [at 30 µM] (inactive) |
| CCN(C(=O)C1CCN(S(=O)(=O)c2ccc3occc3c2)CC1)[C@H](C)c1ccccc1C(F)(F)F | 34.4% (inactive) |
| COc1ccc(S(=O)(=O)N2CCC(C(=O)N3CCCC3c3ccccc3)CC2)cc1 (configuration not stated) | 25.6% [at 30 µM] (inactive) |
| CCN(Cc1ccccc1)C(=O)C1CCNCC1 | 14.9% [at 30 µM] (inactive) |
| CCN(Cc1ccccc1)C(=O)C1CCN(S(=O)(=O)c2cccnc2)CC1 | 34.5% (inactive) |
| CC1c2ccccc2CCN1C(=O)C1CCN(S(=O)(=O)c2ccc3cn[nH]c3c2)CC1 (configuration not stated) | 36.3% (inactive) |
| CCc1ccc(S(=O)(=O)N2CCC(C(=O)N(CC)Cc3ccccc3)CC2)cc1 | 64.3% [at 30 µM] (active) |
| CCN(Cc1ccccc1)C(=O)C1CCN(S(=O)(=O)c2ccccn2)CC1 | 36.4% (inactive) |
| CCN(Cc1ccccc1C(F)(F)F)C(=O)C1CCN(S(=O)(=O)c2ccc(-n3cccn3)cc2)CC1 | 81.9% (active) |

| SMILES | % ACh max response |
| --- | --- |
| CCN(Cc1ccccc1)C(=O)C1CCN(S(=O)(=O)c2ccc3[nH]ncc3c2)CC1 | 84.3% [at 30 µM] (active) |
| CCN(Cc1ccc(OC)cc1)C(=O)C1CCN(S(=O)(=O)c2ccc3cn[nH]c3c2)CC1 | 32% (inactive) |
| CCN(Cc1ccccc1)C(=O)C1CCN(S(=O)(=O)c2cccc(C)c2)CC1 | 63.8% [at 30 µM] (active) |
| CCN(Cc1ccccc1)C(=O)C1CCN(S(=O)(=O)c2cc(C)ccc2C)CC1 | 24.5% [at 30 µM] (inactive) |
| CCN([C@H](C)c1ccccc1)S(=O)(=O)C1CCN(S(=O)(=O)c2ccc3[nH]ncc3c2)CC1 | 18.7% (inactive) |
| CCN(Cc1ccccc1)C(=O)C1CCN(S(=O)(=O)c2ccc(C)s2)CC1 | 68.8% [at 30 µM] (active) |
| CCN(Cc1cccc(F)c1F)C(=O)C1CCN(S(=O)(=O)c2ccc3cn[nH]c3c2)CC1 | 63.7% (active) |
| [2H]C([2H])(C)N(C(=O)C1CCN(S(=O)(=O)c2ccc3cn[nH]c3c2)CC1)[C@H](C)c1ccccc1 | 94.6% (active) |
| CCN(Cc1ccccc1)C(=O)C1CCN(S(=O)(=O)c2cnc[nH]2)CC1 | 33.7% [at 30 µM] (inactive) |
| CCN(Cc1ccccc1)C(=O)C1CCN(S(=O)(=O)c2ccc(C)cc2)CC1 | 73.7% [at 30 µM] (active) |
| CCN(Cc1ccccn1)C(=O)C1CCN(S(=O)(=O)c2ccc3cn[nH]c3c2)CC1 | 35.1% (inactive) |
| CC(=O)N(Cc1ccccc1)CC1CCN(S(=O)(=O)c2ccc3cn[nH]c3c2)CC1 | 11.4% (inactive) |
| COc1ccc(S(=O)(=O)N2CCC(C(=O)N(C)Cc3ccccc3)CC2)cc1 | 64.5% [at 30 µM] (active) |
| CCN(Cc1ccccc1)C(=O)C1CCN(S(=O)(=O)c2ccc(Cl)nc2)CC1 | 50.1% [at 30 µM] (inactive) |
| CCN(Cc1ccccc1)C(=O)C1CCN(S(=O)(=O)c2ccc(OC(F)(F)F)cc2)CC1 | 71.7% [at 30 µM] (active) |
| CCN(Cc1ccccc1)C(=O)C1CCN(S(=O)(=O)c2ccccc2Cl)CC1 | 33.6% [at 30 µM] (inactive) |
